# Measured values published in PubChem BioAssay (NCATS).
# Some of the results follow. Inconclusive results are not listed. Calls of active or inactive are those of the source. Calls come from the whole dose curve; as a rule, active = well fitted curve in the direction sought with a large enough effect; inconclusive = small, poorly fitted or top-dose-only effect, or another doubt; inactive = no such curve, though single readings can be large; an effect the other way counts as inactive or inconclusive.
# Tested on: not listed separately
# Assay: qHTS for small molecule inhibitors of Yes1 kinase: Counter Assay (AID 686950);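 note: no kinase present so only ADP-Glo detection of a fixed ADP amount is tested; luminescence from ADP-Glo reporting ADP in a fixed ATP and ADP mixture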
# Details: series mostly up to 76.9 µM
# Method in brief: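 Luminescence read-out from ADP-Glo quantifies a fixed ADP amount (0.02 mM ADP with 0.08 mM ATP) after 60 min at room temperature; signal is normalized between DMSO wells with ATP/ADP and with 0.1 mM ATP alone.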
row,SMILES,outcome
1,CC(C)(C)c1ccc(Oc2nccc(-c3c(-c4ccc(F)cc4)ncn3C3CCNCC3)n2)cc1,inactive
2,CCc1nccc2c1nc(-c1nonc1N)n2CC,inactive
3,CCOc1ccc2c(-c3ccnc(Nc4cc(OC)cc(C(F)(F)F)c4)n3)cnn2n1,inactive
4,Fc1ccc(-c2ncn(C3CCNCC3)c2-c2ccnc(Oc3ccc(Oc4ccccc4)cc3)n2)cc1,inactive
5,COc1cccc(-n2ncc3c(NN=Cc4ccc(F)cc4)ncnc32)c1,inactive
6,O=C(Nc1n[nH]c2nnc(-c3cccnc3)cc12)C1CC1,inactive
7,COc1ccc2ncn(-c3cc(OC(C)c4ccccc4Cl)c(C(N)=O)s3)c2c1 (configuration not stated),inactive
8,O=C(Nc1ccc(Oc2ccc3nc(NC(=O)c4ccccc4)[nH]c3c2)cc1)Nc1cc(C(F)(F)F)ccc1F,inactive

# Target: Phosphoglycerate kinase, glycosomal (Trypanosoma brucei brucei) (UniProt P07378)
# Assay: qHTS for inhibitors of Phosphogylcerate Kinase: Hit Validation Screen (AID 686980); note: potency is the fitted concentration of half-maximal effect; nearly all actives have a fitted effect of over 65% in size
# Details: TbPGK coupled GAPDH assay, Kinase-Glo luminescence
# Method in brief: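 Luminescent ATP detection (Kinase-Glo Plus) follows a 60-minute room-temperature incubation, with wells lacking PGK as controls. Buffer: 100 mM TEA (pH 7.6), 5 mM MgCl2, 0.01% Tween-20. Coupling enzyme GAPDH (100 nM final) supplies unstable 1,3-BPG in-well.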
# Chain of Phosphoglycerate kinase, glycosomal (Trypanosoma brucei brucei) (P07378 whole entry, looked up): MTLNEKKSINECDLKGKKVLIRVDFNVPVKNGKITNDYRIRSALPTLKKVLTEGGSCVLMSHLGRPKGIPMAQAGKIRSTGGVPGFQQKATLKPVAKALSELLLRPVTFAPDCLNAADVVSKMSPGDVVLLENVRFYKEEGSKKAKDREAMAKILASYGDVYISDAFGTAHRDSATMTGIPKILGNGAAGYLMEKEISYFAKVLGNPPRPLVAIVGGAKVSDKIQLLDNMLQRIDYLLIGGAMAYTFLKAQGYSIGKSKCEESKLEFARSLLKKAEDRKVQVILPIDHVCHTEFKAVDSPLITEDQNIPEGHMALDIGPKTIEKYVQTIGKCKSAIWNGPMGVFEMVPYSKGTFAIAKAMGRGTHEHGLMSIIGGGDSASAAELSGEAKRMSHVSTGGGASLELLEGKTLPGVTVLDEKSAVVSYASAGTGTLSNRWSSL
row,SMILES,Potency
1,COc1ccc(Cl)cc1NC(=O)CCS(=O)(=O)c1ccc(Br)cc1,5.17 µM (active)
2,Cc1ccnc(NC(=O)c2ccoc2C)c1,14.6 µM (active)
3,Cc1ccc(-c2nc(SCc3ccc(Br)cc3)n3[nH]c(=O)cc3n2)cc1,9.19 µM (active)
4,COCCCn1c(Cc2csc(Nc3cccc(Cl)c3)n2)nnc1SCC(=O)OC1CCCCC1,9.19 µM (active)
5,O=C1/C(=C/c2cccs2)CCc2ccccc21,14.6 µM (active)
6,C=CC1=C(C(=O)O)N2C(=O)[C@@H](NC(=O)/C(=N/OCC(=O)O)c3csc(N)n3)[C@H]2SC1,0.116 µM (active)
7,C=CCn1c(C)cc(C2=NNC(=NCC)SC2)c1C,11.6 µM (active)
8,O=C(CSc1nc2ccccc2c(=O)[nH]1)Nc1nc(-c2ccc(Br)cc2)cs1,4.11 µM (active)
9,Cc1c(CC(=O)N2CCN(C(=O)C3COc4ccccc4O3)CC2)c(=O)oc2c(O)c(O)ccc12 (configuration not stated),2.59 µM (active)
10,Cc1ccc(C(=O)O)cc1-c1ccc(/C=C2\SC(=O)N(CC(=O)Nc3ccc4c(c3)OCO4)C2=O)o1,8.19 µM (active)
11,O=C(Oc1ccc(-c2nc(-c3ccccn3)no2)cc1)c1ccccc1,16.3 µM (active)
12,Cc1nonc1C(=O)N/N=C/c1ccc(O)cc1,5.8 µM (active)

# Target: Flap endonuclease 1 (Homo sapiens) (UniProt P39748)
# Assay: qHTS Assay for the Inhibitors of FEN1: Confirmatory Assay for Cherry-picked Compounds (AID 720498); note: potency is the fitted concentration of half-maximal effect; nearly all actives have a fitted effect of over 60% in size
# Details: FEN1 flap cleavage, TAMRA/BHQ2 fluorogenic DNA substrate
# Method in brief: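 FEN1 at 10 nM was preincubated with compound for 15 min at room temperature, then 50 nM (final) double-flap DNA substrate was added. TAMRA fluorescence released from the BHQ-2-quenched flap was read at 0 and 15 min (ex 525/em 598 nm).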
# Chain of Flap endonuclease 1 (Homo sapiens) (P39748 whole entry, looked up): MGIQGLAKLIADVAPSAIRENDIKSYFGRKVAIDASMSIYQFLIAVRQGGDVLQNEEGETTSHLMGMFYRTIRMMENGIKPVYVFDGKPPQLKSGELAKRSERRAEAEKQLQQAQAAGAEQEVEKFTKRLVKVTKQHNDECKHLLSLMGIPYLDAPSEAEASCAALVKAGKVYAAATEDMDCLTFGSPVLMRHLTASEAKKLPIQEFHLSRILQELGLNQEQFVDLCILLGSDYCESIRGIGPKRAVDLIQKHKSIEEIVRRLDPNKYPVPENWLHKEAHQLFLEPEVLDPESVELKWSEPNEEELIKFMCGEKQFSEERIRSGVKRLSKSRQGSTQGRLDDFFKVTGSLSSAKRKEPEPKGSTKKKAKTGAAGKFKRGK
row,SMILES,Potency
1,CCN(CC)c1ccc2cc(C(N)=O)/c(=N\NC(=O)c3ccncc3)oc2c1,33.8 µM (active)
2,COc1nc(N=C(N)N)nc2c(C)cccc12,33.8 µM (active)
3,O=[N+]([O-])c1ccc(C=Nc2ccc(Cl)cc2Cl)s1,6.75 µM (active)
4,O=C(O)C(c1ccccc1)N1C(=O)/C(=C\c2ccc(-c3cccc(Cl)c3)o2)SC1=S (configuration not stated),75.7 µM (active)
5,CCc1ccc2nc3sc(C(=O)Nc4nnc(CC)s4)c(N)c3cc2c1,60.1 µM (active)
6,CC(=O)OC1CCC2(C)C(=CCC3C4CC(=O)N(O)C(=O)C4(C)CCC32)C1 (configuration not stated),23.9 µM (active)
7,C=CC1=C(C(=O)O)N2C(=O)[C@@H](NC(=O)/C(=N/OCC(=O)O)c3csc(N)n3)[C@H]2SC1,33.8 µM (active)
8,CCN1CCN(CCCNC(=O)c2ccc3c(c2)sc2nc(-c4ccc(OC)cc4)cn23)CC1,33.8 µM (active)
9,COc1ccc2[nH]c3c(C)c4cc[n+](C)cc4c(C)c3c2c1,1.35 µM (active)
10,CN(C)CCNC(=O)c1ccc(Cl)c2cc3ccccc3nc12,13.5 µM (active)
11,c1ccc2cc3c(NCCN4CCOCC4)ccnc3cc2c1,37.9 µM (active)
12,CC(=O)Nc1ccc(Nc2c3ccccc3nc3ccccc23)cc1,30.1 µM (active)
13,CN1CCN(CCCNC(=O)c2ccc(/C=C3\Oc4ccccc4N(Cc4ccc(Cl)cc4)C3=O)cc2)CC1,23.9 µM (active)
14,O=C(CSc1nc2ccccc2c(=O)[nH]1)Nc1nc(-c2ccc(Br)cc2)cs1,60.1 µM (active)
15,CCOc1cccc2c1N[C@@H](c1ccc(C(=O)O)cc1)[C@H]1CC=C[C@@H]21,47.8 µM (active)
16,O=C(COC(=O)c1ccc([N+](=O)[O-])o1)NC12CC3CC(CC(C3)C1)C2,8.49 µM (active)
17,Cc1ccc(C(=O)O)cc1-c1ccc(/C=C2\SC(=O)N(CC(=O)Nc3ccc4c(c3)OCO4)C2=O)o1,19 µM (active)
18,COc1cc(NC(=O)COC(=O)c2ccc([N+](=O)[O-])s2)cc(OC)c1OC,6.01 µM (active)
19,CCN1CCN(CCNC(=O)c2ccc3c(c2)NC(=O)/C(=C\c2ccc(OC)c(OC)c2)S3)CC1,33.8 µM (active)
20,O=C(CCNC(=O)c1ccccc1)NN=Cc1ccc(Br)o1,84.9 µM (active)

# Tested on: not listed separately
# Assay: qHTS for Inhibitors of WRN Helicase: Thiazole Orange DNA Binding Counterscreen (AID 720499);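 note: drop in dye fluorescence marks compound binding to DNA; nearly all actives have a fitted effect of over 60% in size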
# Details: thiazole orange DNA binding displacement, fluorescence; series mostly up to 57.1 µM
# Method in brief: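 Compounds were pin-transferred into 50 nM unlabeled DNA premixed with 100 nM thiazole orange. After 15 min at room temperature, fluorescence (ex 480 nm, em 530 nm) was read; loss of signal flags dye displacement from nonspecific DNA binders.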
row,SMILES,Potency
1,COc1ccc(Cl)cc1NC(=O)CCS(=O)(=O)c1ccc(Br)cc1,inactive
2,Cc1ccc(-c2nc(SCc3ccc(Br)cc3)n3[nH]c(=O)cc3n2)cc1,inactive
3,CC1=NN(c2ccc(Cl)c(C(=O)O)c2)C(=O)/C1=C/c1ccc(-c2ccccc2[N+](=O)[O-])o1,inactive
4,CCc1ccc2nc3sc(C(=O)Nc4nnc(CC)s4)c(N)c3cc2c1,inactive
5,COc1cccc2c1C(=O)c1c(O)c3c(c(O)c1C2=O)CC(O)(C(C)=NNC(=O)c1ccc(Cl)c(Cl)c1)CC3OC1CC(N)C(O)C(C)O1 (configuration not stated),inactive
6,Cc1c(CC(=O)N2CCN(C(=O)C3COc4ccccc4O3)CC2)c(=O)oc2c(O)c(O)ccc12 (configuration not stated),inactive
7,CN1CCN(S(=O)(=O)c2cccc(C(=O)Nc3sccc3C#N)c2)CC1,inactive
